FECH block = inhibitors of human ferrochelatase; P22830; purified FECH, Ni-mesoporphyrin absorbance 550 nm; calls only at 10 µM (by protocol); 3.3% of 20,000 active;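 active = enzyme reaction rate more than 3 SD below the solvent-only control wells on the same plate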;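 note: lower slope than DMSO wells means FECH inhibition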
Target sequence (P22830 whole entry, looked up): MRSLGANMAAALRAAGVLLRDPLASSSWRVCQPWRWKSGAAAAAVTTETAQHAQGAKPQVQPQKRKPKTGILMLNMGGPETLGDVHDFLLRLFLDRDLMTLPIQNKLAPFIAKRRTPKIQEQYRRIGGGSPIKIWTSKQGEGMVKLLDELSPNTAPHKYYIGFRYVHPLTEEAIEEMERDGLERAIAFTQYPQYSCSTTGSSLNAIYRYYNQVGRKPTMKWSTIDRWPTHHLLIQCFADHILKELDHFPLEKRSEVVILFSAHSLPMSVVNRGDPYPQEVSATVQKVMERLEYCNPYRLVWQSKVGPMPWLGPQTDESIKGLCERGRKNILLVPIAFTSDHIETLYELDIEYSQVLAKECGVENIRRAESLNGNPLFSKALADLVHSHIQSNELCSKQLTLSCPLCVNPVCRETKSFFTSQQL
Numbers without * were called inactive; i = inactive; + = active, no number. This excerpt belongs to a sample that is enriched for hits.

SMILES	FECH block
Cc1noc(C)c1S(=O)(=O)NCc1cnn2ccccc12	i
CCCNC(=O)C1CCN(c2ccc(-c3cccc(C)c3)nn2)CC1	i
COc1ccc(N(Cc2nc3nc(C)c(Cl)c(C)n3n2)C(=O)c2ccc(C)cc2)cc1	i
CC(C)(C)CNC(=O)c1nc[nH]c1C(=O)N1CCC(O)(c2ccc(Cl)cc2)CC1	i
O=C(NCc1ccccc1)c1nc[nH]c1C(=O)N1CCCCC1	i
CCc1ccc(S(=O)(=O)N2CCN(Cc3nc4cccnc4n3-c3cccc(F)c3)CC2)cc1	i
CCc1ccc(NCc2cc(=O)n3[nH]c(NCc4ccc(OC)cc4)nc3n2)cc1	i
Cc1cc(NC(=O)c2ccccc2)n(-c2ncnc3c2cnn3-c2cccc(C)c2C)n1	i
O=C(c1csc(S(=O)(=O)Nc2ccc(C(F)(F)F)cc2)c1)N1CCCC1	i
Cc1ccc(NCc2cc(=O)n3[nH]c(NCc4ccc(F)cc4)nc3n2)cc1C	i
Cc1ccc(-c2nc3cccnc3n2CCNS(C)(=O)=O)cc1	i
Cc1cc(F)ccc1NC(=O)CN1C(=O)CN(C)C(=O)c2ccccc21	i
CCc1cccc(C)c1NC(=O)CSC1=NS(=O)(=O)c2ccccc2N1CC	+
O=C(CN1c2ccc(Br)cc2-c2ccccc2S1(=O)=O)NCc1ccccn1	+
O=C(Nc1nc2n(n1)C(c1ccc(F)cc1)C=C(c1ccc(Cl)cc1)N2)c1ccccc1F (stereo unspecified)	i
COc1ccccc1NC(=O)CN1CCN(Cc2ccccc2Cl)S1(=O)=O	i
Cc1ccc(C(C)NC(=O)CN2CCC(O)(Cn3ccnc3)CC2)cc1 (stereo unspecified)	i
COc1cccc(Nc2nc(NCC3CCCO3)nc3c2cnn3-c2ccccc2)c1 (stereo unspecified)	i
CNc1nc(N2CCC(Cc3nnc(SC)n3C)CC2)nc2c1CCC2	+
CCC(CC)C(=O)NC1CC(=O)N(c2cccc(OC)c2)C1 (stereo unspecified)	i
CN1CC(=O)N(CC(=O)Nc2ccc(-c3ccno3)cc2)c2ccccc2C1=O	+
CC1(C(=O)NC2CCCC2)Cn2c(cc3ccsc32)C(=O)N1c1ccc2c(c1)OCCO2 (stereo unspecified)	i
CN(CCNC(=O)Cn1c(=O)c2cnc(-c3ccccc3)nc2n(C)c1=O)Cc1ccccc1	i
CCC1(C2CCN(C(=O)c3ncccc3C)CC2)NC(=O)NC1=O (stereo unspecified)	i
Cc1cccc(-c2nc3nc(CN4CCN(c5ccc(F)cc5)CC4)cc(=O)n3[nH]2)c1	i
SMILES	FECH block
COc1ccc(NCc2cc(=O)n3[nH]c(NCc4ccccc4Cl)nc3n2)cc1	i
CCOC(=O)CCc1c(C)nc2nc(CNc3ccccc3OC)[nH]n2c1=O	i
CC(CCc1ccccc1)NC(=O)CN1c2ccc(F)cc2-c2ccccc2S1(=O)=O (stereo unspecified)	+
Cc1ccc(CN2CCCN(CC(=O)Nc3ccc(C)cc3)S2(=O)=O)cc1	+
CCOC(=O)N[C@H]1C[C@@H](C(=O)NCc2cccc(Cl)c2)N(C)C1	i
CCOc1ccccc1-c1nc(Cn2c(=O)c3cnc(-c4ccc(C)cc4)nc3n(C)c2=O)c(C)o1	i
c1ccc(CCc2nc(C3[C@@H]4[C@H]5CC[C@H](C5)[C@H]34)n[nH]2)cc1 (stereo partly specified)	i
CCOc1ccccc1NCc1cc(=O)n2[nH]c(NCc3ccc(F)cc3)nc2n1	i
COc1ccc(NC(=O)CN2CCN(Cc3ccc(F)cc3Cl)S2(=O)=O)cc1	i
CCc1c(C)nn(CCNC(=O)c2cc(C(C)C)nn2C)c1C	i
CC(C)(C)c1ccc(-c2nc3nc(CNc4ccccc4F)cc(=O)n3[nH]2)cc1	+
Cc1ccc(CNC(=O)CN2C(=O)C3CCCCN3C(=O)c3ccccc32)cc1 (stereo unspecified)	i
Cc1cc(NC(=O)c2ccccc2C(F)(F)F)n(-c2ncnc3c2cnn3-c2cccc(Cl)c2)n1	i
COc1ccc(NC(=O)c2cc(-c3ccc(OC)c(S(N)(=O)=O)c3)n[nH]2)cc1OC	i
Cc1ccc(NS(=O)(=O)c2ccc(N)c(S(N)(=O)=O)c2)c(C)c1	+
c1cncc(-c2nc(CCNCc3nc(-c4ccco4)no3)cs2)c1	+
COc1ccccc1OCC(=O)Nc1cc(C)nn1-c1ncnc2c1cnn2-c1cccc(C)c1C	i
C=C(C)COc1ccccc1C(=O)N(CC)C1CCOC(C)(C)C1 (stereo unspecified)	i
Cc1cc(C)n2nc(CN(C(=O)Cc3ccccc3)c3ccccc3)nc2n1	+
CSc1nc(NCCN2CCOCC2)c(C#N)c(-c2ccc(C)cc2)n1	i
Cc1ccc(CNC(=O)c2[nH]cnc2C(=O)NC2CCCCC2)o1	i
Cc1ccc(C)c(OCC(=O)N(C)Cc2nc(-c3ccccn3)no2)c1C	i
CN1CCC2(CC1)CN(C(=O)CNC(N)=O)CCCN2C	i
CC(C)(C)c1ccc(S(=O)(=O)NCCn2c(C(F)(F)F)nc3cccnc32)cc1	i
Cc1ccc(Cl)cc1NC(=O)CN1CCCN(Cc2ccccc2Cl)S1(=O)=O	+
SMILES	FECH block
Cc1ccc(C2=CC(c3ccccc3Cl)n3nc(NC(=O)CC(C)C)nc3N2)cc1 (stereo unspecified)	+
O=C(NC1CCCC1)N1CCC(n2cnc3cccnc32)CC1	+
Cc1ccccc1Nc1nc(NCc2ccco2)nc2c1cnn2-c1ccccc1	i
COc1ccccc1-c1nc(CSc2nc(-c3cccnc3)cc(=O)[nH]2)c(C)o1	i
Cc1cccc(N(Cc2nc3nc(C)cc(C)n3n2)C(=O)c2ccc(C(C)(C)C)cc2)c1	+
O=C1CN(Cc2cccc(Cl)c2)S(=O)(=O)c2ccccc2N1Cc1cccc(C(F)(F)F)c1	i
COc1ccccc1NCc1cc(=O)n2[nH]c(NCc3ccccc3)nc2n1	i
COc1ccc(-c2noc(CSCC(=O)Nc3cc(OC)cc(OC)c3)n2)cc1	i
COc1ccc(CNc2nc3nc(CNc4ccccc4)cc(=O)n3[nH]2)cc1	i
O=C(CN1CCN(Cc2ccccc2Cl)S1(=O)=O)Nc1ccc(Cl)cc1	i
CCc1ccccc1NC(=O)CN1CCN(Cc2ccc(F)cc2Cl)S1(=O)=O	i
O=C(NCC1CCCCO1)c1cc(COc2c(F)cccc2F)on1 (stereo unspecified)	i
Cc1ccc(NC(=O)CN2c3ccc(Br)cc3-c3ccccc3S2(=O)=O)cc1C	+
O=C(NCc1csc2ccc(Cl)cc12)c1cn(CC2CCCNC2)nn1 (stereo unspecified)	i
NS(=O)(=O)c1ccc(CCNC(=O)CC2=NS(=O)(=O)c3ccccc3N2)cc1	i
Cc1ccc(S(=O)(=O)NCCn2c(C(F)(F)F)nc3cccnc32)cc1C	i
CC(C)(C)CNC(=O)c1[nH]cnc1C(=O)NC1CCCC1	i
COC(=O)[C@@H](NCC(=O)Nc1cnccn1)c1ccccc1	i
Cc1ccc(NCc2cc(=O)n3[nH]c(-c4ccc(C(C)(C)C)cc4)nc3n2)cc1C	i
Cc1cc(C)n2nc(CN(C(=O)C3CCCCC3)c3cccc(Cl)c3)nc2n1	i
CCCC(=O)N(Cc1nc2nc(C)cc(C)n2n1)c1ccc(F)cc1	i
Cc1cc(NC(=O)c2ccccc2C(F)(F)F)n(-c2ncnc3c2cnn3-c2ccccc2)n1	i
CCC(C)NC(=O)Cn1c(=O)n(Cc2ccc(C(=O)NC)cc2)c(=O)c2cc(OC)c(OC)cc21 (stereo unspecified)	+
COCCN(Cc1ccc2c(C)cc(=O)oc2c1)Cc1ccccc1F	i
CN1CC(=O)N(CC(=O)Nc2cccc(-c3ccno3)c2)c2ccccc2C1=O	i
COc1ccc(-c2noc(CSC(C)C(=O)NCc3ccco3)n2)cc1 (stereo unspecified)	i
CCn1c(CNS(=O)(=O)c2ccc(NC(C)=O)cc2)nc2cccnc21	i
O=S(=O)(Nc1nc2n(n1)C(c1ccc(F)cc1)C=C(c1ccccc1)N2)c1ccc(Cl)cc1 (stereo unspecified)	i
Cc1cccc(NC(=O)CN2CCN(Cc3ccccc3C)S2(=O)=O)c1	i

Screening results deposited in PubChem BioAssay by Corson Lab, School of Medicine, Indiana University.
